Source: PubChem BioAssay (National Center for Advancing Translational Sciences (NCATS))
Sampled rows, rich in hits. Any-hit rate of the full collection: about 1.7%.
PTHR1 agonist – agonists of human PTHR1 parathyroid hormone receptor; Q03431; HEK293 GP2 PTHR1 cells, GloSensor cAMP luminescence, 1 h; Potency, µM (highest dose often 115 µM), without a hit: at the highest dose activation, most hits filed as activators; 410,000 compounds, 0.075% hits; AID 743266; note: nearly all actives have a fitted effect of over 55% in size
Target sequence (Q03431 whole entry, looked up): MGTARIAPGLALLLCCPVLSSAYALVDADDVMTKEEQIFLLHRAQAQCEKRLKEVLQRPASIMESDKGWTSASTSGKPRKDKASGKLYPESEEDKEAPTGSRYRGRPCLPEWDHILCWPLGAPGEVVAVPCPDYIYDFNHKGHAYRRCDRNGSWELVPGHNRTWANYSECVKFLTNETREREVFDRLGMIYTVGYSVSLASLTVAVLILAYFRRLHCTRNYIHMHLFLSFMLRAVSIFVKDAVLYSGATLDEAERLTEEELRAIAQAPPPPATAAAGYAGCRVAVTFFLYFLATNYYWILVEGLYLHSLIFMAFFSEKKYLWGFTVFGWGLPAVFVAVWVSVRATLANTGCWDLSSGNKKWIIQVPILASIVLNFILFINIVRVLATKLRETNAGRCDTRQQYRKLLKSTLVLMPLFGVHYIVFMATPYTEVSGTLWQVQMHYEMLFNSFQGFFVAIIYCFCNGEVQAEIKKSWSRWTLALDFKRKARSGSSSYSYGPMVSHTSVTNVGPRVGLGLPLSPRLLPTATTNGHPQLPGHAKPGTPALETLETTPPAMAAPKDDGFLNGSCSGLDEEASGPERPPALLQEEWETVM
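HEK-293-derived GP2 cells expressing PTHR1 and a GloSensor cAMP reporter, 3,000/well, plated overnight, given luciferin plus IBMX (each 0.5 mM as added) for 1 h at 37 °C, then compound for 1 h at 37 °C. Luminescence was read after 15 min at room temperature.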
GLP-1R agonist – activates the human GLP-1 receptor; P43220; 380,000 compounds, 0.007% hits; Potency, µM (series often up to 45.6 µM), for the others: at the top dose activation, usual class: activators; HEK293 GLP-1R CRE-luciferase, luminescence, 4-6 h; cells express a hypersensitive GLP-1R form; note: % of control where 0% means no effect
GLP1R inv ag – acts as inverse agonist at human GLP-1 receptor | P43220 | HEK293 GLP-1R CRE-luciferase, luminescence, 24 h; GLP-1R form is constitutively active | Potency, µM (highest dose often 38.3 µM), for inactives: at the top dose activity change, negative = inhibition, hits mostly inhibitors | 410,000 compounds, 1.6% hits | AID 624417; note: % is set by controls: 0 for no effect and ±100 for the full control effect; nearly all actives have a fitted effect of over 55% in size
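Inverse agonists were sought by their lowering of basal cAMP reporter luciferase output in HEK293 cells stably carrying constitutively active human GLP-1R, after 24 h compound treatment.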
GLP1R cytotox – cytotoxicity in counter-screen for GLP-1R inverse agonists. HEK293 cAMP-luciferase reporter cells, luminescence, 24 h. Potency, µM (top dose mostly 38.3 µM), for inactives: at the highest dose activity change, negative = inhibition, usual class: inhibitors. 410,000 compounds, 0.13% hits. AID 624418;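 note: loss of luciferase light is scored as toxicity; % is set by controls: 0 for no effect and ±100 for the full control effect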
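To flag toxic compounds, the library was rerun on cells for 24 hr at 37 deg C and 5% CO2. Viability-linked luminescence was captured 12 min after adding luciferase detection reagent.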
Active calls of the source: *; [ ] = another dose, or the depositor's remark. Calls come from the whole dose curve; as a rule, active = well fitted curve in the direction sought with a large enough effect; inconclusive = small, poorly fitted or top-dose-only effect, or another doubt; inactive = no such curve, though single readings can be large; an effect the other way counts as inactive or inconclusive. Potency is the fitted concentration of half-maximal effect.

What do the screens show for `Cc1ccc(/C=N/Nc2cc(C)nc(NCc3ccccc3)n2)cc1`?
PTHR1 agonist: inactive; GLP-1R agonist: 14%; GLP1R inv ag: 2.8µM*; GLP1R cytotox: -15%

Results for CCc1ccc(NC(=O)c2ccc3c(O)c(S(=O)(=O)c4ccccc4)c(=O)[nH]c3c2)cc1 ?
PTHR1 agonist: inactive; GLP1R inv ag: 14%; GLP1R cytotox: -2%

Results for O[C@@H](CNC[C@H](O)[C@H]1CCc2cc(F)ccc2O1)[C@@H]1CCc2cc(F)ccc2O1 ?
GLP-1R agonist: -1%

Results for Cc1ccc(Cl)cc1N(CC(=O)Nc1cccc(N(C)S(C)(=O)=O)c1)S(C)(=O)=O ?
PTHR1 agonist: inactive; GLP-1R agonist: 4%; GLP1R inv ag: -29%; GLP1R cytotox: -1%

Results for CCN1CCN(S(=O)(=O)c2ccc(Cl)c(C(=O)N(CCc3ccccc3)Cc3ccccc3)c2)CC1 ?
PTHR1 agonist: -15%; GLP-1R agonist: 5%; GLP1R inv ag: inconclusive; GLP1R cytotox: inconclusive

Results for COc1cc(-c2nc(-c3ccc4c(c3)-c3ccccc3S4(=O)=O)c(-c3ccccc3)[nH]2)cc(OC)c1OC ?
PTHR1 agonist: -8%[57.5 µM]; GLP-1R agonist: -2%; GLP1R inv ag: 1.6µM*; GLP1R cytotox: 142%

What do the screens show for `NC(=S)NN=C(c1ccc(F)cc1)C1CC1`?
PTHR1 agonist: -20%; GLP-1R agonist: -5%; GLP1R inv ag: inconclusive; GLP1R cytotox: 10µM*

Results for Cc1cccc(N2CCN(C(=O)c3ccc4c(c3)N(Cc3ccccc3)C(=O)c3ccccc3S4(=O)=O)CC2C)c1 (configuration not stated) ?
PTHR1 agonist: inactive; GLP1R inv ag: 9%; GLP1R cytotox: 3%

Results for Cc1cc(N2CCCCC2)nc2ccc(NC(=O)c3cccc(F)c3)cc12 ?
PTHR1 agonist: -93%; GLP1R inv ag: 11µM*; GLP1R cytotox: inconclusive

How did Cc1nn2c(N3CCN(CCO)CC3)c3c(nc2c1-c1ccccc1)CCCC3 do in these assays?
PTHR1 agonist: -6%; GLP-1R agonist: 26%; GLP1R inv ag: 3.5µM*; GLP1R cytotox: 0%

What do the screens show for `c1ccc(-c2cn(-c3ccccc3)c3ncnc(N4CCCCC4)c23)cc1`?
PTHR1 agonist: -16%; GLP-1R agonist: 3%; GLP1R inv ag: 3.2µM*; GLP1R cytotox: -6%

What do the screens show for `Oc1cccc(C2c3[nH]c4ccccc4c3CCN2Cc2ccc3c(c2)CCO3)c1` (configuration not stated)?
PTHR1 agonist: inactive; GLP-1R agonist: 11%; GLP1R inv ag: 2.8µM*; GLP1R cytotox: inconclusive

How did CCC(C)S(=O)(=O)c1oc(-c2ccc(F)cc2)nc1S(=O)(=O)c1ccc(F)cc1 (configuration not stated) do in these assays?
PTHR1 agonist: -90%; GLP1R inv ag: inconclusive; GLP1R cytotox: inconclusive

What do the screens show for `COc1ccc(-c2cc(C(=O)Oc3ccccc3)c3cc(C)ccc3n2)cc1`?
PTHR1 agonist: -62%; GLP1R inv ag: inconclusive; GLP1R cytotox: -21%

What do the screens show for `Clc1ccc(-c2csc3ncnc(NCCN4CCOCC4)c23)cc1`?
PTHR1 agonist: -8%; GLP-1R agonist: 3%; GLP1R inv ag: 3.2µM*; GLP1R cytotox: 67%

What do the screens show for `CCn1c2ccccc2c2cc(N)ccc21`?
PTHR1 agonist: -16%[57.5 µM]; GLP-1R agonist: -9%; GLP1R inv ag: inconclusive; GLP1R cytotox: -21%

What do the screens show for `CCCOc1ccc(-c2cccc(NS(=O)(=O)c3cc(OC)ccc3OC)c2)nn1`?
PTHR1 agonist: -41%; GLP1R inv ag: 15%; GLP1R cytotox: 1%

What do the screens show for `CCC(=O)Nc1nc(-c2ccc3c(c2)OCCO3)cs1`?
PTHR1 agonist: -50%; GLP-1R agonist: -2%; GLP1R inv ag: -25%; GLP1R cytotox: -3%

What do the screens show for `O=C(CSc1nnc(-c2ccccc2)c(-c2ccccc2)n1)NC1CCCCC1`?
PTHR1 agonist: -2%; GLP1R inv ag: 9%; GLP1R cytotox: 1%

What do the screens show for `COc1ccccc1C1CN=NC12CCCc1ccccc1C2=O` (configuration not stated)?
PTHR1 agonist: -40%; GLP-1R agonist: -6%; GLP1R inv ag: 7.1µM*; GLP1R cytotox: -5%
